# hERG WT inh: KCNH2 (human, wildtype) channel inhibition. Q12809. U2OS, BacMam KCNH2, thallium flux FluxOr; hits give low values. activity change, % at 1.84 µM. actives 0.37% (n = 340,000);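 active = maximum activity change below -70%; inconclusive = maximum activity change between -70% and -50%; inactive = maximum activity change above -50%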
# Target sequence (Q12809 whole entry, looked up): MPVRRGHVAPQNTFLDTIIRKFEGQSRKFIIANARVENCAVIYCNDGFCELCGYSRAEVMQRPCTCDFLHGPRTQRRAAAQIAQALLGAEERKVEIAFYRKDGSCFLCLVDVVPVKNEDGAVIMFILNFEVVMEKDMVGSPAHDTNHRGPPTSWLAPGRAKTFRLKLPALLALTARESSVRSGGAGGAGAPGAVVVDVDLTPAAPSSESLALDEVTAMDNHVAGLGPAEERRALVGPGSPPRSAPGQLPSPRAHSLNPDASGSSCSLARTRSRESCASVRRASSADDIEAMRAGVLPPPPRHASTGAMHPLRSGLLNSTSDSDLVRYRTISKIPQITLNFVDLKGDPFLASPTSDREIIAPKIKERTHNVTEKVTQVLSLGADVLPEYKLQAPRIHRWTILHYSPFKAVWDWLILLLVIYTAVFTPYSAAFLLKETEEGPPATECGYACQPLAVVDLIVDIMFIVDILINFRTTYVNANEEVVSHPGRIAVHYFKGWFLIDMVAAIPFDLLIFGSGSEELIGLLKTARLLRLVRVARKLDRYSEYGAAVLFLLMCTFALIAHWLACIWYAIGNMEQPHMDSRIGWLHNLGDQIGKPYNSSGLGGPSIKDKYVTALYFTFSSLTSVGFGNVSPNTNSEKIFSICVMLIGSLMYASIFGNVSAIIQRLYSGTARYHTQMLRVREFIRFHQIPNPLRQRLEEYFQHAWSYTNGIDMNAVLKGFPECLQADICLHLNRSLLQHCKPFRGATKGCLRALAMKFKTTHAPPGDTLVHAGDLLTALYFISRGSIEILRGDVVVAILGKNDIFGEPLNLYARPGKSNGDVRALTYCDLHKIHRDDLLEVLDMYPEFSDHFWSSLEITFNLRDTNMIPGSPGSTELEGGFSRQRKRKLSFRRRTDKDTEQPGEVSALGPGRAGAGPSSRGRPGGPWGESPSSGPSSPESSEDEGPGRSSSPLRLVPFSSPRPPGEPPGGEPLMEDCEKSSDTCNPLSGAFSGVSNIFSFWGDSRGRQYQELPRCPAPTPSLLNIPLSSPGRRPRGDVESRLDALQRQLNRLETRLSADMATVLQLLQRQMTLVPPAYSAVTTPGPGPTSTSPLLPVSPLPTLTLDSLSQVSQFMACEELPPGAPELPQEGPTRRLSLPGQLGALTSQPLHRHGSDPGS
#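 U2OS cells were transduced with wild-type KCNH2 virus (2.03 x 10^8 / mL) for 4 h at room temperature, then cultured overnight at 37 C. Thallium flux was read with FluxOr dye. Rate constants were normalized to DMSO controls.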
# MCF10A rereplic: induces DNA re-replication in MCF 10a normal breast cells | MCF 10A DNA re-replication, Hoechst nuclear intensity, 48 h | Potency, µM (doses to about 46.1 µM), hits mostly activators | AID 624296 | actives 2.9% (n = 350,000); note: nearly all actives have a fitted effect of over 50% in size
# KB-V1 MDR tox: kills drug-selected multidrug resistant KB-V1 cells. KB-V1 MDR cells viability, CellTiter-Glo, 72 h. actives 3.4% (n = 400,000). Potency, µM (titrated, usually from 46.1 µM), hits mostly cytotoxic; note: nearly all actives have a fitted effect of over 60% in size
#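 qHTS viability screen in drug-selected KB-V1 MDR cells: 72 h compound treatment at 37 degrees C, ATP luminescence end point.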
# KB-3-1 cytotox: KB-3-1 parental cell cytotoxicity; Potency, µM (titrated, usually from 46.1 µM), usual class: cytotoxic; KB-3-1 viability, CellTiter-Glo ATP luminescence, 72 h; actives 1.4% (n = 400,000); note: nearly all actives have a fitted effect of over 60% in size
#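 Viability of parental KB-3-1 cells, measured by CellTiter-Glo luminescence, followed a 72 h incubation at 37 °C with pinned compounds in phenol-red-free DMEM containing 10% FBS.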
# SW480 rereplic: inducers of DNA re-replication in SW480 colon cancer cells. actives 1.8% (n = 340,000). SW480 DNA re-replication, Hoechst DNA content imaging, 48 h. Potency, µM (top dose mostly 46.1 µM), most hits filed as activators; note: nearly all actives have a fitted effect of over 55% in size
#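 Cells (250 per well) received 23 nL compound or DMSO by pin tool and were kept 48 hr at 37 C, 5% CO2. Nuclei were then stained with Hoechst for 40 min and scanned for DNA content.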
# KCNH2 3.1 inh: KCNH2 3.1 (human) potassium channel inhibition | actives 0.95% (n = 340,000) | U2OS KCNH2 3.1, thallium flux FluxOr; hits give low values | activity change, % (tested at about 1.8 µM) | AID 720553;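 active = maximum activity change below -70%; inconclusive = maximum activity change from -70% to -50%; inactive = maximum activity change above -50%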;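 note: thallium influx rate constant from kinetic fluorescence after stimulation buffer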
#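 Channel expression came from 3.1 mutant virus (1.77 x 10^8 /mL) applied to suspended U2OS cells for 4 h. Flux was tracked with FluxOr dye plus Red40 quencher, and kinetic rate constants normalized to controls.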
# A number is an active result; – = inactive; ? = inconclusive; · = not tested or not shown; ! = a repeat was not active. Shown are actives, neighbours in structure and some others; about 7.6% of the full set was active somewhere. Unless noted, calls come from the whole dose curve; as a rule, active = well fitted curve in the direction sought with a large enough effect; inconclusive = small, poorly fitted or top-dose-only effect, or another doubt; inactive = no such curve, though single readings can be large; an effect the other way counts as inactive or inconclusive.
SMILES,hERG WT inh,MCF10A rereplic,KB-V1 MDR tox,KB-3-1 cytotox,SW480 rereplic,KCNH2 3.1 inh
COc1ccc(-c2cn3cc(C)ccc3n2)cc1Br,–,–,–,–,–,–
Nc1nncn1C(=O)c1ccc(Cl)cc1Cl,–,–,–,–,–,–
NCCCNc1ncnc2ccc(-c3ccc4c(c3)OCO4)cc12,·,·,–,?,·,·
CCCCN(C(=O)c1ccc(-c2ccc(Cl)cc2)o1)c1c(N)n(CCCC)c(=O)[nH]c1=O,-202,–,–,–,–,–
Cc1ccc2c(O)c(C)c(=O)[nH]c2n1,–,–,–,–,?,–
COc1ccc(/C=C2/CSC/C(=C/c3ccc(OC)c(OC)c3)C2=O)cc1OC,–,?,1.5µM,4.6µM,2.9µM,–
CN(C)c1ccc(/C=C/c2ccc3ccccc3[n+]2[O-])cc1,·,·,?,–,·,·
CCn1nc(C(=O)NNC(=O)c2ccc(OC(F)F)cc2)c2ccccc2c1=O,–,–,16µM,?,–,–
C/C(=N/Nc1nc(C)cc(-c2ccccc2)n1)c1ccco1,–,–,16.4µM,–,–,–
Cc1ccc(N(C)S(=O)(=O)c2cccc(C(=O)OCC(=O)N3CCCC(C)C3)c2)cc1 (configuration not stated),–,–,21µM,–,–,–
Cc1cc2c(n1-c1ccc(Br)cc1)CC(C)(C)CC2=O,–,–,26µM,–,–,–
COC(=O)C1CCN(S(=O)(=O)c2cc3c4c(c2)CCN4C(=O)CC3)CC1,–,–,–,–,–,–
O=C(CSc1ccc(Cl)cc1)N/N=C/c1ccc([N+](=O)[O-])o1,–,9.2µM,–,–,21µM,–
O=C(NC(Cc1c[nH]c2ccccc12)C(=O)N/N=C/c1cccc2ccccc12)c1cccs1 (configuration not stated),–,–,–,–,–,–
COc1ccc(C(=O)c2oc3ccccc3c2N)cc1,–,18.4µM,–,–,18.4µM,–
COC(=O)c1cc(=O)n(Cc2ccc(F)cc2)c(=Nc2ccccc2)s1,–,?,?,–,–,–
Cc1cc(Br)c(Oc2cc(NN3CCCCC3)c([N+](=O)[O-])cc2[N+](=O)[O-])c(Br)c1,–,–,–,–,–,–
COCCN1C(=O)CSCC1(C)C(=O)NCc1ccccc1 (configuration not stated),·,·,–,–,·,·
O=[N+]([O-])c1cc([N+](=O)[O-])c(N2CCCCCC2)cc1NCCO,–,–,9.2µM,–,–,–
O=C(N/N=C/c1cc([N+](=O)[O-])ccc1O)c1cccc(NC(=O)c2cccc(Cl)c2)c1,–,–,–,–,2.3µM,–
COc1ccc(C(CNC(=O)CSc2ccc(Br)cc2)N2CCOCC2)cc1 (configuration not stated),–,–,–,–,–,–
Cc1nc2c(sc3nc(N4CCOCC4)c4c(c32)CC(C)(C)OC4)c(-c2ccc(Cl)cc2)c1C(=O)O,–,0.46µM,–,?,5.2µM,–
CN(C)c1nc(C=C(C#N)C#N)c(Cl)n1-c1ccc(F)cc1,–,?,?,?,7.31µM,–
CCOc1ccc(S(=O)(=O)Nc2ccccc2C(=O)N(C)C2CCN(C)CC2)cc1,–,–,–,–,–,–
Nc1nc(NCCc2ccccc2)c2[nH]cnc2n1,·,·,–,–,·,·
CN(C)CCNc1oc(COc2ccc(-c3ccccc3)cc2)nc1C#N,–,–,–,–,–,-72
CCN(CC)CCCNc1nc2cc(OC)c(OC)cc2c2nc(-c3cccnc3)nn12,–,?,?,–,?,–
COc1cccc(C2=NOC(C(=O)Nc3cc(C)nn3-c3ccccc3)C2)c1OC (configuration not stated),–,–,?,?,–,–
Cn1c(=O)cc(SCC(=O)Nc2ccc3c(c2)OCO3)c2ccccc21,–,–,?,–,–,–
COc1cccc(CC(NC(C)=O)C(=O)NC2CCN(c3c(Cc4ccccc4)c(C)nc4ncnn34)CC2)c1 (configuration not stated),–,?,–,?,23µM!,–

# Source: PubChem BioAssay (National Center for Advancing Translational Sciences (NCATS))
